Source: PubChem BioAssay (The Scripps Research Institute Molecular Screening Center)
ADAM10 inh: human ADAM10 inhibitors, primary screen, biochemical, QFRET, HTS. 370,000 compounds, 0.62% hits. recombinant ADAM10, EDANS/DABCYL FRET peptide cleavage, 3 h. inhibition, % at 7 µM. Disintegrin and metalloproteinase domain-containing protein 10 (Homo sapiens), O14672;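 active = inhibition above a per-campaign cutoff equal to the mean of compounds falling between control-based bounds plus 3 SD, cut at about 20% in these data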;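 also: 0% = DMSO wells while the 100% control is not disclosed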
ADAM17 inh: ADAM17 inhibitors, primary screen, biochemical, QFRET; inhibition, % at 6.95 µM; AID 720648, 2013; Disintegrin and metalloproteinase domain-containing protein 17 (Homo sapiens), P78536; recombinant ADAM17, EDANS/DABCYL FRET peptide cleavage; 370,000 compounds, 0.83% hits;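 active = inhibition above the mean of compounds lying between control limits plus 3 SD, set per campaign, cut at about 8.5% in these data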;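 also: 0% = DMSO-only wells as the low control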
PLCb3 inh: human PLC-beta3 inhibitors, primary screen, biochemical, fluorescence | 1-phosphatidylinositol 4,5-bisphosphate phosphodiesterase beta-3 (Homo sapiens), Q01970 | Purified PLC-beta3, fluorogenic substrate | inhibition, % at 12.2 µM | 370,000 compounds, 0.18% hits | AID 720704, 2013;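 also: 0% = median of compound wells on plate and 100% = full blocker control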
KLK7 zymogen act: proKLK7 zymogen activators, primary screen, biochemical, fluorescence intensity | purified proKLK7, EDANS-DABCYL substrate fluorescence; 100% is mature enzyme control, 0% vehicle | 370,000 compounds, 0.9% hits | activation, % at 7 µM | Kallikrein-7 (Homo sapiens), P49862;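 active = activation above the mean of all tested compounds plus 3 SD, computed per campaign excluding outliers beyond control limits, cut at about 13% in these data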
sPLA2-III inh: human group III sPLA2 inhibitors, primary screen, biochemical, QFRET, BODIPY PC-A2 liposome substrate | QFRET BODIPY PC-A2 liposome hydrolysis, fluorescence | inhibition, % at 12.2 µM | Group 3 secretory phospholipase A2 (Homo sapiens), Q9NZ20 | 370,000 compounds, 0.56% hits;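 active = inhibition above mean plus 3 SD of compounds lying within the high and low control bounds, cut at about 19% in these data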;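 also: 0% = median of test compound wells and 100% = no enzyme DMSO wells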
Target sequence (Q9NZ20 whole entry, looked up): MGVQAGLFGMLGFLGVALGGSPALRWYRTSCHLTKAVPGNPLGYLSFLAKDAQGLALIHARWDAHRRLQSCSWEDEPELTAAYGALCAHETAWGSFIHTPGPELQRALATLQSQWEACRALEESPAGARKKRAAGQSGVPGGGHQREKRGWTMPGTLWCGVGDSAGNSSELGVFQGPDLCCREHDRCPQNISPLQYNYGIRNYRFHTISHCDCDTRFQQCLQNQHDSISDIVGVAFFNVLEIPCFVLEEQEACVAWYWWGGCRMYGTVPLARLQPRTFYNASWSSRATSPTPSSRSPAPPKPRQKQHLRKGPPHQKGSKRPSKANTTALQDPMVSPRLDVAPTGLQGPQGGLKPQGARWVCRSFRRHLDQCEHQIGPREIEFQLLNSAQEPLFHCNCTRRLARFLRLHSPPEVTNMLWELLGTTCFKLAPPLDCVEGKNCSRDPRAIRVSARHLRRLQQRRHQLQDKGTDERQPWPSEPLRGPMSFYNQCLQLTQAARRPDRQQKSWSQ
PLCg1 inh: PLC-gamma1 enzyme inhibitors, primary screen, biochemical, fluorescence, purified enzyme. 370,000 compounds, 0.84% hits. AID 720700, 2013. inhibition, % at 12.2 µM. fluorogenic substrate; in the data active = inhibition above about 9.5%
PLCg1 ctr: PLC-gamma1 enzyme inhibitors, counter-screen for PLC-beta3 inhibitor project, biochemical, fluorescence | shares compounds with PLCg1 inh | purified PLC-gamma1, fluorogenic substrate | inhibition, % at 12.3 µM | 3,300 compounds, 3.1% hits | AID 743258, 2014; in the data active = inhibition above about 9.5%
PLCbeta3 conf: PLC-beta3 inhibitor confirmation, biochemical, fluorescence, purified enzyme; shares compounds with PLCg1 inh; fluorogenic substrate fluorescence; inhibition, % at 12.3 µM; 3,300 compounds, 1% hits; AID 743261, 2014
Active calls of the source: *; i = inactive; · = no result given. Hits are enriched below; roughly 3.4% of the tested compounds scored in any of these assays. Rule as the data show it, unless noted: active = inhibition above about 11%; inactive = the rest.

SMILES | ADAM10 inh | ADAM17 inh | PLCb3 inh | KLK7 zymogen act | sPLA2-III inh | PLCg1 inh | PLCg1 ctr | PLCbeta3 conf
CCOc1ccccc1Nc1cc(C)c2cccc(C)c2n1 | -36 | -21 | -59 | -16 | 10 | -45 | · | ·
CC(C)[C@H](NC(=O)C1CC1)C(=O)N1CCC[C@H]1C(=O)NCCc1ccccc1Cl | -4 | 1 | 3 | 0 | 6 | 3 | · | ·
CC1(C)Oc2cc3oc(=O)ccc3cc2C[C@@H]1O | i | -340 | -112 | 3 | 16 | -87 | · | ·
CCOC(=O)NN1C(=O)c2ccccc2NC1c1cccnc1 (configuration not stated) | -474 | -160 | -263 | 9 | 4 | -202 | · | ·
Cc1cc(NC(=O)c2c(F)cccc2F)n(-c2nc3ccccc3[nH]2)n1 | 16 | 6 | 0 | 0 | 18 | 8 | · | ·
Cc1ccc(-n2c(SCC(=O)Nc3ccccc3-c3ccccc3)nnc2-c2cccs2)cc1 | 14 | 5 | 2 | -1 | -8 | 5 | · | ·
CCOC(=O)CSc1nnc(NC(=O)c2cccc([N+](=O)[O-])c2)s1 | 11 | 4 | 13* | 0 | -2 | 5 | -3 | 0
Cc1cc(NC(=O)CSc2nnc3c4c(C)c(C)sc4ncn23)no1 | 1 | 4 | 12* | -1 | 7 | -6 | -4 | -2
Cc1ccc(C(C(=O)NC2CCCCC2)N(Cc2ccco2)C(=O)C2COc3ccccc3O2)o1 (configuration not stated) | 3 | -3 | -4 | 0 | 1 | 9.6* | 9 | 1
COC(=O)c1cccc(NC(=O)CN2CCN(c3ccc(OC)cc3)CC2)c1 | 2 | -2 | 0 | 1 | -2 | 13* | -4 | -1
C[C@H]1C2CC(OC(=O)NCCCc3ccccc3)C(C2)[C@H]2CCCCN21 (some centres not stated) | -10 | -4 | -1 | 0 | 2 | -1 | · | ·
COc1cccc(COCCN2CCN(S(=O)(=O)c3ccc(C)cc3)CCC2=O)c1 | 7 | 8 | 10 | 0 | -1 | 12* | -7 | -4
CCCCCN1CCCCC(NC(=O)c2ccc(C)cc2)C1=O (configuration not stated) | -4 | -7 | 1 | 0 | 4 | 2 | · | ·
COCC(=O)N1CCCC(CNS(=O)(=O)c2ccc(OC)cc2)C1 (configuration not stated) | 5 | 6 | 5 | 0 | 8 | 14* | -5 | -6
CCCNC(=O)NC(C(=O)OC)C12CC3CC(CC(C3)C1)C2 (configuration not stated) | 4 | 1 | 6 | -1 | 3 | 11* | 0 | 0
CSCC[C@H](NC(=O)COc1ccc(Cl)cc1)C(=O)N1CCC2(CC1)NCCc1[nH]cnc12 | 4 | -1 | -3 | -1 | 4 | 11* | -7 | -6
O=C(NCC(c1ccccc1)c1ccccc1)[C@H](Cc1ccccc1)NC1(C(=O)NC2CCCCC2)CCOCC1 | 7 | 5 | 3 | · | 10 | 14* | 2 | 5
CC(C)C[C@H](NC(=O)c1nc[nH]c1C(=O)N1CCc2ccccc2C1)C(=O)OCc1ccccc1 | 16 | 6 | 5 | 0 | -10 | 4 | · | ·
CCCCNC(=S)Nc1ccc2nc3n(c(=O)c2c1)CCCCC3 | -23 | -13 | 0 | 0 | 18 | 2 | · | ·
Cc1ccc2nc(C3CCN(C(=O)NCc4ccccc4)CC3)[nH]c2c1 | 2 | 0 | 3 | -1 | 7 | 10* | 1 | -3
O=C(c1cc2c(ccc3ccccc32)o1)N1CCCCC1 | -1 | -1 | -2 | 0 | -4 | 2 | · | ·
